Records with an inconclusive call do not appear. The source made the active and inactive calls. Unless noted, the call rests on the fitted dose curve.
Tests used:
[1] = Nuclear factor erythroid 2-related factor 2/antioxidant responsive element (Nrf2/ARE) small molecule agonists: qHTS cell viability counter screen in human keratinocytes (AID 1919968; active means well fitted curve in the direction sought with a large enough effect in the repeat runs; an effect the other way counts as inactive or inconclusive; further: nearly all actives have a fitted effect of over 55% in size); details: KeratinoSens HaCaT ARE cells viability, CellTiter-Fluor, 24 h; series mostly up to 92.4 µM
How it was run: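 KeratinoSens cells (HaCaT keratinocytes stably carrying an ARE-luciferase reporter) were seeded at 1,500 cells/well and rested 5 h at 37 C/5% CO2. They were then exposed to compounds in DMSO for 23 h. Viability was read by CellTiter-Fluor fluorescence after 1 h.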

[2] = Nuclear factor erythroid 2-related factor 2/antioxidant responsive element (Nrf2/ARE) small molecule agonists: luciferase reporter gene qHTS assay in human keratinocytes (AID 1919969); details: KeratinoSens HaCaT ARE-luciferase, luminescence, 24 h; series mostly up to 92.4 µM; further: nearly all actives have a fitted effect of over 35% in size; further: potency means the concentration at half of the fitted maximal effect
[3] = target: KiSS-1 receptor (Homo sapiens) (UniProt Q969F8); assay: Human kisspeptin (KISS1R) small molecule agonists, calcium flux assay in KISS1R-HEK293 cells (AID 1920064; active means well fitted curve in the direction sought with a large enough effect in the repeat runs; an effect the other way counts as inactive or inconclusive); details: KISS1R-HEK293, calcium flux fluorescence, agonist; series mostly up to 76.8 µM
How it was run: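 HEK293 cells stably expressing human KISS1R were plated 18 h at 37 °C, loaded with calcium dye for 1 h at 37 °C, then given compound by pin tool. Fluorescence (Ex/Em 480/540) was read kinetically for 3 min.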

[4] = G protein-coupled receptor (GPCR) small molecule agonists, calcium flux assay: HEK293 wild type cell line counter screen (AID 1920065); details: HEK293 WT calcium flux, fluorescence, agonist mode; series mostly up to 57.6 µM
How it was run: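 Cells were plated and cultured 18 h at 37 C/5% CO2, then loaded with calcium dye for 1 h at 37 C. Compounds in DMSO were pin-transferred in agonist mode, and fluorescence (Ex/Em 480/540) was read kinetically for 3 min at 1 s intervals.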

[5] = p53 small molecule agonists, cell-based qHTS assay with human liver microsomes (AID 1963577); details: HCT-116 p53RE-bla with human liver microsomes, ratio, 16 h; series mostly up to 66 µM;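 further: p53 response element beta-lactamase reporter cells with liver microsomes plus NADPH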
How it was run: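 Reporter activation was measured by LiveBLAzer fluorescence intensity in p53RE-bla cells, which had been exposed to compounds for 16 h at 37 C alongside 0.5 mg/mL human liver microsomes and 0.5 mg/mL NADPH (final concentrations).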

[6] = p53 small molecule agonists, cell-based qHTS assay with rat liver microsomes (AID 1963578); details: HCT-116 p53RE-bla, beta-lactamase ratio, 16 h; series mostly up to 66 µM
How it was run: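 Compound in DMSO added to p53RE-bla cells 5 h post-plating; rat microsomes/NADPH 0.5 mg/mL final; 16 h, 37 C; LiveBLAzer 2 h RT.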

[7] = p53 small molecule agonists, cell-based qHTS assay with human liver microsomes: qHTS cell viability counter screen (AID 1963579); details: p53RE-bla HCT-116 viability, ATP luminescence, 16 h, HLM; series mostly up to 66 µM; further: nearly all actives have a fitted effect of over 45% in size
How it was run: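 HLM-supplemented (0.5 mg/mL final) and NADPH-supplemented (0.5 mg/mL final) p53RE-bla cultures, 4,000 cells per well, were dosed with compounds in DMSO for 16 h at 37 C; luminescent ATP detection (CellTiter-Glo, 30 min, room temperature) quantified surviving cells.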

[8] = p53 small molecule agonists, cell-based qHTS assay with rat liver microsomes: qHTS cell viability counter screen (AID 1963580); details: p53RE-bla HCT-116 + rat microsomes, ATP viability, 16 h; series mostly up to 66 µM; further: nearly all actives have a fitted effect of over 45% in size
How it was run: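 HCT-116 p53RE-bla, 4,000 cells/well, 5 h pre-incubation; cpd + rat liver microsomes 0.5 mg/mL + NADPH 0.5 mg/mL (final); 16 h, 37 C; CellTiter-Glo, 30 min RT; luminescence.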

[9] = p53 small molecule agonists, cell-based qHTS assay: qHTS cell viability counter screen (AID 1963581); details: p53RE-bla HCT-116 viability, ATP luminescence, 16 h; series mostly up to 66 µM; further: nearly all actives have a fitted effect of over 45% in size
How it was run: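 p53RE-bla HCT-116 cells were exposed to compounds for 16 h at 37 C; after the beta-lactamase FRET read in the same wells, CellTiter-Glo was added and luminescence (intracellular ATP) read after 30 min at room temperature.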

[10] = p53 small molecule agonists, cell-based qHTS assay (AID 1963582; active means well fitted activation curve with a large enough effect in the signal ratio in the repeat runs, not every such curve was filed as active; the % refers to the signal ratio); details: HCT-116 p53RE-bla reporter, beta-lactamase FRET ratio, 16 h; series mostly up to 66 µM
How it was run: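 p53RE-bla beta-lactamase reporter cells rested 5 h at 37 C/5% CO2, then received compounds in DMSO by pin transfer and were incubated 16 h at 37 C. LiveBLAzer B/G FRET substrate was loaded for 2 h at room temperature before fluorescence reading.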

[11] = target: 5-hydroxytryptamine receptor 2A (Homo sapiens) (UniProt P28223); assay: 5-hydroxytryptamine receptor 2A (HTR2A) small molecule antagonists, cell-based qHTS assay (AID 1963586); details: HTR2A-CHO cells, DOI-induced calcium flux, fluorescence; series mostly up to 61.5 µM; further: nearly all actives have a fitted effect of over 45% in size
How it was run: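 Antagonist-mode intracellular calcium assay: DOI (4 nM) added after 5 min compound pre-incubation at room temperature to dye-loaded HTR2A-CHO cells. Fluorescence followed for 3 min, sampled every second.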

[12] = target: Muscarinic acetylcholine receptor M1 (Homo sapiens) (UniProt P11229); assay: Cholinergic receptor muscarinic 1 (CHRM1) small molecule antagonists, cell-based qHTS assay (AID 1963588); details: CHRM1-CHO antagonist mode, calcium flux fluorescence; series mostly up to 61.5 µM; further: nearly all actives have a fitted effect of over 40% in size
How it was run: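 CHRM1-CHO calcium-flux assay, antagonist mode. Cells were seeded 18 h, dye-loaded 1 h at 37 C and given compound for 5 min at RT, then acetylcholine was added at 50nM. FDSS fluorescence was read 3 min; 15 concentrations, three runs.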

[13] = target: Muscarinic acetylcholine receptor M1 (Homo sapiens) (UniProt P11229); assay: Cholinergic receptor muscarinic 1 (CHRM1) small molecule agonists, cell-based qHTS assay (AID 1963589); details: CHRM1-CHO cells, agonist mode, calcium flux fluorescence; series mostly up to 76.8 µM; further: nearly all actives have a fitted effect of over 35% in size; further: potency means the concentration at half of the fitted maximal effect
How it was run: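 CHO cells stably expressing human CHRM1, seeded 18 h at 37 C/5% CO2, dye-loaded 1 h at 37 C, then given compound in agonist mode; intracellular calcium fluorescence read kinetically at 1 s intervals. Fifteen concentrations, three independent runs.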

[14] = cAMP Responsive Elements (CRE) small molecule antagonists, cell-based qHTS assay (AID 1963591; active means well fitted inhibition curve with a large enough effect in the signal ratio in the repeat runs, not every such curve was filed as active; the % refers to the signal ratio); details: CRE-bla HEK293T, beta-lactamase FRET ratio; series mostly up to 92.4 µM
How it was run: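 CRE-bla HEK293T cells were plated 18 h at 37 °C/5% CO2, pinned with compound in DMSO, then stimulated with NKH477 at 0.25 uM final for 3 h. LiveBLAzer B/G FRET substrate was added and plates incubated 2 h at room temperature.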

[15] = target: Beta-2 adrenergic receptor (Homo sapiens) (UniProt P07550); assay: Adrenergic beta2 receptor (ADRB2) small molecule antagonists, cell-based qHTS assay (AID 1963592); details: CHO-ADRB2 cells, isoproterenol-stimulated cAMP HTRF ratio, 0.5 h; series mostly up to 92.4 µM; further: nearly all actives have a fitted effect of over 50% in size
How it was run: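 Cells (CHO, stable ADRB2 overexpression) incubated 18-20hr at 37C; compounds added from DMSO; agonist mix (1nM isoproterenol, 100uM IBMX, 25uM Ro-20-1724) added; 0.5hr RT; d2-cAMP and anti-cAMP-cryptate added; 1hr RT; 665/615 nm read.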

[16] = target: D(2) dopamine receptor (Homo sapiens) (UniProt P14416); assay: Dopamine D2 receptor (DRD2) small molecule agonists, cell-based qHTS assay (AID 1963594); details: HEK293-DRD2 cAMP HTRF, agonist mode, 30 min; series mostly up to 92.4 µM; further: nearly all actives have a fitted effect of over 35% in size
How it was run: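 cAMP accumulation in DRD2-HEK293 cells measured by HTRF after 1 h detection; compounds added 10 min before NKH477 (200nM […]) forskolin-analogue stimulation, 30 min at room temperature, with Ro20-1724 present at 0.1 mM final.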

[17] = target: D(2) dopamine receptor (Homo sapiens) (UniProt P14416); assay: Dopamine D2 receptor (DRD2) small molecule antagonists, cell-based qHTS assay (AID 1963595; active means well fitted inhibition curve with a large enough effect in the signal ratio in the repeat runs, with a control signal flat; the % refers to the signal ratio); details: HEK293-DRD2 cAMP HTRF antagonist mode; series mostly up to 92.4 µM
How it was run: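 Antagonist mode in DRD2-HEK293 cells: after compound addition with 0.1 mM Ro20-1724, cells received quinpirole (12 nM) and NKH477 (200 nM) for 30 min at room temperature; HTRF cAMP read after 1 h detection.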

[18] = target: 5-hydroxytryptamine receptor 2A (Homo sapiens) (UniProt P28223); assay: 5-hydroxytryptamine receptor 2A (HTR2A) small molecule agonists, cell-based qHTS assay (AID 1963587); details: HTR2A-CHO cells, calcium flux fluorescence, agonist mode; series mostly up to 76.8 µM; further: nearly all actives have a fitted effect of over 30% in size
How it was run: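 Kinetic calcium-flux fluorescence (2 min, 1 sec intervals) after compound addition in agonist mode. HTR2A-CHO cells were cultured 18 h, then dye-loaded 1 h at 37 C.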

[19] = cAMP Responsive Elements (CRE) small molecule agonists, cell-based qHTS assay (AID 1963590); details: CRE-bla HEK293T, beta-lactamase FRET ratio, 3 h; series mostly up to 92.4 µM
How it was run: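 CRE-bla HEK 293T cells in DMEM with 10% dialyzed FBS, NEAA, pyruvate and 25 mM HEPES were plated 18 h at 37 C/5% CO2, then exposed to compounds in DMSO for 3 h before LiveBLAzer B/G FRET substrate addition.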

[20] = target: Beta-2 adrenergic receptor (Homo sapiens) (UniProt P07550); assay: Adrenergic beta2 receptor (ADRB2) small molecule agonists, cell-based qHTS assay (AID 1963593); details: CHO-ADRB2 cells, cAMP HTRF, 30 min; series mostly up to 42.5 µM;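 further: CHO cells stably overexpressing human ADRB2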
How it was run: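 CHO cells stably over-expressing ADRB2 were plated overnight at 37C, then dosed with compounds plus a stimulation mix containing 100uM IBMX and 25uM Ro-20-1724 for 0.5hr at room temperature. cAMP was measured by HTRF competition, 1hr.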

Measured: Potency

Sequence of D(2) dopamine receptor (Homo sapiens) (P14416 whole entry, looked up): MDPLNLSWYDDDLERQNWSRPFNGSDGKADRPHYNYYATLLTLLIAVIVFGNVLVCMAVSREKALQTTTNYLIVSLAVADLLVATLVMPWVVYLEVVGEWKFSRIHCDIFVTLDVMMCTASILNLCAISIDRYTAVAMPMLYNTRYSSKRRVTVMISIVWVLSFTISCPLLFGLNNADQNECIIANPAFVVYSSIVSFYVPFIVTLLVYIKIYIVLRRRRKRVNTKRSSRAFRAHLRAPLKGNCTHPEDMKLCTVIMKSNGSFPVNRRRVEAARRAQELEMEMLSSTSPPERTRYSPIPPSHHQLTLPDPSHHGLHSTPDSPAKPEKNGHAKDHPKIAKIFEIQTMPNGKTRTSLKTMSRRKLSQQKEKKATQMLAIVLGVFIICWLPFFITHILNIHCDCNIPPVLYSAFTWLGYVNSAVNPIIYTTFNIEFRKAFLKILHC
Sequence of Beta-2 adrenergic receptor (Homo sapiens) (P07550 whole entry, looked up): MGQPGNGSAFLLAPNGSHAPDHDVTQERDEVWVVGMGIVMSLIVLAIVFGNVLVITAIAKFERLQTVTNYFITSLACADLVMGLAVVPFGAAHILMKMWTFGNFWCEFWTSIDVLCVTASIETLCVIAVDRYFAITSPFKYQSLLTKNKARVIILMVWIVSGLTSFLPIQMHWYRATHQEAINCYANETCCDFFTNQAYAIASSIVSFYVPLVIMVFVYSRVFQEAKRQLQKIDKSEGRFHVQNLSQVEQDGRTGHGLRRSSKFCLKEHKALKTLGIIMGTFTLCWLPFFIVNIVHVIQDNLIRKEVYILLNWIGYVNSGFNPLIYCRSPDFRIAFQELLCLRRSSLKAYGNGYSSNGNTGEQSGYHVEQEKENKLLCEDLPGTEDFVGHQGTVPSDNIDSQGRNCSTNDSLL
Sequence of KiSS-1 receptor (Homo sapiens) (Q969F8 whole entry, looked up): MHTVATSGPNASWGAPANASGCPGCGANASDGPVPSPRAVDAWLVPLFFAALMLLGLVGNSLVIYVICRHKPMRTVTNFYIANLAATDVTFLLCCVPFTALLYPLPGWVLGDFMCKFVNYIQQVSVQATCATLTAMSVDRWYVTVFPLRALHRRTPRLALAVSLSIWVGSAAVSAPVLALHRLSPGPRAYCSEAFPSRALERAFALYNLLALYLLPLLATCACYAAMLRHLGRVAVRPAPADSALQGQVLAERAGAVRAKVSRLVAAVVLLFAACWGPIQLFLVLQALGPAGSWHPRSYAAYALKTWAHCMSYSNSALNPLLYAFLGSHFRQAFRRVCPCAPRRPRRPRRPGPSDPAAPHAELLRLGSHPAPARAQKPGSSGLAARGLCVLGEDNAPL
Sequence of 5-hydroxytryptamine receptor 2A (Homo sapiens) (P28223 whole entry, looked up): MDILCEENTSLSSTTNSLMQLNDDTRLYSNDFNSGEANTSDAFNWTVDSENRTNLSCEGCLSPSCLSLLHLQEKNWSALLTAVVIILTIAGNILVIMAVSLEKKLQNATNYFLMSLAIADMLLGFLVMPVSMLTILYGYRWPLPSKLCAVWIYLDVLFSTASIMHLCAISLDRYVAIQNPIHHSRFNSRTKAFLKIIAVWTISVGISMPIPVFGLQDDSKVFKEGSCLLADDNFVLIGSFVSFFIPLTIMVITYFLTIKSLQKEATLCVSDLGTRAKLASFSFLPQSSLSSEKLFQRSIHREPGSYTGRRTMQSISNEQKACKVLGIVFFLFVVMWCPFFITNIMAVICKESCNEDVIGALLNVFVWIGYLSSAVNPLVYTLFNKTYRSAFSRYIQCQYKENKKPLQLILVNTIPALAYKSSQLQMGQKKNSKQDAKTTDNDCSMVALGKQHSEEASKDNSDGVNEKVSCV
Sequence of Muscarinic acetylcholine receptor M1 (Homo sapiens) (P11229 whole entry, looked up): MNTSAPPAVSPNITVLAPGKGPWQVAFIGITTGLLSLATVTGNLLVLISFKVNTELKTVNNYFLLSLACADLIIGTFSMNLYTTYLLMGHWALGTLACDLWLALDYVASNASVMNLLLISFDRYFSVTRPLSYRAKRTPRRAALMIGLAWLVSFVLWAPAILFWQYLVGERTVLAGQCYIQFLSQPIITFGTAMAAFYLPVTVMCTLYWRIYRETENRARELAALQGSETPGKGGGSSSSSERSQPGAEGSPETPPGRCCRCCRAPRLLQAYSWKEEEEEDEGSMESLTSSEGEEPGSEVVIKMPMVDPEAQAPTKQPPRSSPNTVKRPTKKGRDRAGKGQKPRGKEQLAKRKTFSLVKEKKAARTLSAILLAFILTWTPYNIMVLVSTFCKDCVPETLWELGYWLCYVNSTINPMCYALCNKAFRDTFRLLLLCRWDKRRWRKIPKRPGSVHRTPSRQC

CCOC(=O)c1ccccc1
inactive: [1] | [2] | [3] | [4] | [5] | [6] | [7] | [8] | [9] | [10] | [11] | [12] | [13] | [14] | [15] | [16] | [17]

CC(C)=CCC/C(C)=C/COC=O
inactive: [1] | [2] | [3] | [4] | [5] | [6] | [7] | [8] | [9] | [10] | [11] | [18] | [12] | [13] | [19] | [14] | [15] | [16] | [17]

CNS(=O)(=O)Cc1ccc2[nH]cc(CCN(C)C)c2c1
inactive: [1] | [2] | [3] | [4] | [5] | [6] | [7] | [8] | [9] | [10] | [19] | [14] | [15] | [16] | [17]

N#Cc1ccc(C(=O)O)cc1
inactive: [1] | [2] | [3] | [4] | [5] | [6] | [7] | [8] | [9] | [10] | [11] | [18] | [12] | [13] | [15] | [16] | [17]

Cc1ccc(OC(=O)c2ccccc2O)cc1
inactive: [1] | [2] | [3] | [4] | [5] | [6] | [7] | [8] | [9] | [10] | [18] | [12] | [13] | [15] | [20] | [16]

Cc1ccc(/C=N/n2c(-c3ccccc3)csc2=S)cc1
inactive: [1] | [2] | [3] | [4] | [5] | [6] | [7] | [8] | [9] | [10] | [11] | [18] | [13] | [19] | [14] | [15] | [16] | [17]

C=CCON/C(CCC)=C1\C(=O)CC(C)(C)C(C(=O)OC)=C1O
inactive: [1] | [2] | [3] | [4] | [5] | [6] | [7] | [8] | [9] | [11] | [18] | [12] | [19] | [14] | [15] | [16] | [17]
active: [13] 4.84 µM

C=CC(C)(O)CCCC(C)CCCC(C)CCCC(C)C (stereo not drawn)
inactive: [1] | [2] | [3] | [4] | [5] | [6] | [7] | [8] | [9] | [10] | [11] | [18] | [12] | [19] | [14] | [15] | [16] | [17]

O=C1CCCCCCCCCCC(=O)OCCO1
inactive: [1] | [2] | [3] | [4] | [5] | [6] | [7] | [8] | [9] | [10] | [11] | [15] | [16] | [17]

CCCCCCCCCCCCCCCCOS(=O)(=O)O
inactive: [1] | [2] | [3] | [4] | [5] | [6] | [7] | [8] | [9] | [10] | [13] | [19] | [14] | [15] | [16] | [17]

CCOC(=O)COc1ccc(C)cc1
inactive: [1] | [2] | [3] | [4] | [5] | [6] | [7] | [8] | [9] | [10] | [11] | [18] | [12] | [13] | [14] | [15] | [16] | [17]

CC(C)(C)c1n[nH]c(=S)n(N)c1=O
inactive: [1] | [2] | [3] | [4] | [5] | [6] | [7] | [8] | [9] | [10] | [11] | [18] | [13] | [15] | [20] | [17]

COC(=O)CS
active: [2] 52.4 µM
inactive: [1] | [3] | [4] | [5] | [6] | [7] | [8] | [9] | [10] | [11] | [18] | [12] | [13] | [19] | [15] | [16] | [17]

CCOC(=O)[C@H](O)[C@@H](O)C(=O)OCC
inactive: [1] | [2] | [3] | [4] | [5] | [6] | [7] | [8] | [9] | [10] | [18] | [12] | [13] | [14] | [15] | [20] | [16] | [17]
